Test systems include NCI-H23 lung; NCI-H226 lung; NCI-H322M lung; HOP-62 NSCLC; NCI-H460 lung; HOP-92 NSCLC; NCI-H522 lung; A549/ATCC NSCLC; 786-0 renal; COLO 205 colon; DU-145 prostate; K-562 leukemia; MALME-3M melanoma; MDA-MB-231 breast; RXF 393 renal; SF-268 CNS; SF-295 CNS; SF-539 CNS; UACC-257 melanoma; M14 melanoma.
Common to all, as to assay: NCI-60 one-dose screen, 48 h (100 = growth as untreated, 0 = no growth, -100 = all killed)
Common to all, as to conditions: 10 µM unless noted

The structures appear in SMILES notation. Values joined by “and” are separate entries in the source; they are usually repeats but may differ in a detail not shown here. Identical values can stand only once. This is part of a sample that, as a whole, favours compounds with a hit. Of some 83,000 tested, about 20% had one in any assay.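 For each line, cells grew in 96-well plates with the test compound present at a single concentration for 48 hours.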 Where a structure was tested more than once in an assay, its records may differ in their call. Active and inactive are the calls of the source. Rule for the calls: active = growth percent below 10; inactive = the rest.

With `O=C1NC(=O)C2(CCc3ccccc32)N1` (stereo not given), the growth in the experiment on NCI-H23 lung is 108% (inactive) and 89.4% (inactive); in the experiment with NCI-H226 lung, 101% (inactive) and 92.9% (inactive); with NCI-H322M lung, 98.8% (inactive) and 106% (inactive); in the experiment on HOP-62 NSCLC, 105% (inactive) and 88.3% (inactive); in the experiment on NCI-H460 lung it was 98.3% (inactive) and 116% (inactive); with HOP-92 NSCLC, 174% (inactive). Moreover, the growth in the experiment with NCI-H522 lung is 98.6% (inactive) and 80.6% (inactive); in the experiment with A549/ATCC NSCLC, 97.4% (inactive) and 91.4% (inactive); in the experiment with 786-0 renal, 115% (inactive) and 94.7% (inactive); with COLO 205 colon, 97.4% (inactive) and 108% (inactive); in the experiment on DU-145 prostate it was 123% (inactive) and 102% (inactive); with K-562 leukemia, 116% (inactive) and 83.6% (inactive). Further, the growth in the experiment on MALME-3M melanoma was 97% (inactive) and 96.7% (inactive); in the experiment with MDA-MB-231 breast it was 106% (inactive) and 97.2% (inactive); with RXF 393 renal, 95.3% (inactive); with SF-268 CNS, 99% (inactive) and 107% (inactive); in the experiment on SF-295 CNS, 96.5% (inactive) and 96% (inactive); with SF-539 CNS it was 90% (inactive) and 105% (inactive). Besides, the growth in the experiment with UACC-257 melanoma is 107% (inactive) and 86.1% (inactive); in the experiment with M14 melanoma, 107% (inactive) and 96.5% (inactive).
For the compound `CCN(CC)CCNc1ccc(C)c2sc3ccccc3c(=O)c12` (tested in a mixture with another compound), the growth in the experiment on NCI-H23 lung was 46.1% (inactive) and 52.4% (inactive); in the experiment with NCI-H226 lung, 64.9% (inactive) and 64.7% (inactive); in the experiment with NCI-H322M lung, 30% (inactive) and 56% (inactive); in the experiment with HOP-62 NSCLC, 51.4% (inactive) and 51.3% (inactive); in the experiment with NCI-H460 lung, 8.45% (active) and 5.28% (active); with HOP-92 NSCLC, 68.6% (inactive) and 38.1% (inactive). In addition, the growth was 22.6% (inactive) and 39.6% (inactive) in the experiment with NCI-H522 lung; 21.9% (inactive) and 19.8% (inactive) in the experiment with A549/ATCC NSCLC; 33.7% (inactive) and 37.3% (inactive) in the experiment on 786-0 renal; 27% (inactive) and 14.7% (inactive) in the experiment on COLO 205 colon; 36% (inactive) and 39.4% (inactive) in the experiment with DU-145 prostate; 0.322% (active) and 13.3% (inactive) in the experiment with K-562 leukemia. In addition, the growth was 30.9% (inactive) and 48.2% (inactive) in the experiment with MALME-3M melanoma; 18.3% (inactive) and 24.8% (inactive) in the experiment with MDA-MB-231 breast; -9.22% (active) and 16.4% (inactive) in the experiment with RXF 393 renal; 36.2% (inactive) and 24.3% (inactive) in the experiment with SF-268 CNS; 35.4% (inactive) and 40.9% (inactive) with SF-295 CNS; 38.6% (inactive) and 32% (inactive) in the experiment with SF-539 CNS. Further, the growth in the experiment with UACC-257 melanoma is -52.9% (active) and -51.9% (active); in the experiment on M14 melanoma, -50.9% (active) and -40.5% (active).
As to `Oc1nc(NCCc2ccccc2)sc1/C=C1\C=Nc2ncccc21`, the growth in the experiment on NCI-H23 lung was 2.96% (active) and 9.1% (active); in the experiment on NCI-H226 lung it was 22.4% (inactive) and 3.3% (active); in the experiment with NCI-H322M lung, 19.6% (inactive) and 5.21% (active); in the experiment on HOP-62 NSCLC it was -2.98% (active) and 19.9% (inactive); with NCI-H460 lung, 15.1% (inactive) and 14.1% (inactive); in the experiment on HOP-92 NSCLC, 11.8% (inactive) and -9.73% (active). Further, the growth was 4.33% (active) and 26.6% (inactive) in the experiment with NCI-H522 lung; 8.14% (active) and 19.1% (inactive) in the experiment with A549/ATCC NSCLC; 19.7% (inactive) and 9.01% (active) with 786-0 renal; -6.84% (active) and 4.78% (active) in the experiment with COLO 205 colon; 15.3% (inactive) and 20.7% (inactive) in the experiment on DU-145 prostate; 28.5% (inactive) and 29.9% (inactive) with K-562 leukemia. In addition, the growth was 44.8% (inactive) and 30.6% (inactive) with MALME-3M melanoma; 25.9% (inactive) and 25.5% (inactive) in the experiment with MDA-MB-231 breast; -30.1% (active) and -20.2% (active) in the experiment with RXF 393 renal; 8.87% (active) and 10.4% (inactive) in the experiment on SF-268 CNS; 18.7% (inactive) and 22.6% (inactive) in the experiment with SF-295 CNS; -37.2% (active) and 0.397% (active) in the experiment with SF-539 CNS. In addition, the growth with UACC-257 melanoma was -1.71% (active) and 14.6% (inactive); in the experiment on M14 melanoma, 31.7% (inactive) and 29.9% (inactive).
On to `O=S1(=O)CC(Br)C(Br)C1` (stereo not given), for which the growth was 61.3% (inactive) and 97.8% (inactive) in the experiment on NCI-H23 lung; 40.7% (inactive) and 113% (inactive) in the experiment with NCI-H226 lung; 104% (inactive) and 108% (inactive) in the experiment on NCI-H322M lung; 104% (inactive) and 116% (inactive) in the experiment with HOP-62 NSCLC; 107% (inactive) and 97.5% (inactive) with NCI-H460 lung; 5.91% (active) and 37.5% (inactive) with HOP-92 NSCLC. Further, the growth in the experiment with NCI-H522 lung is -48.2% (active); with A549/ATCC NSCLC, 95.4% (inactive) and 95% (inactive); in the experiment with 786-0 renal it was 101% (inactive) and 82.1% (inactive); with COLO 205 colon, 41.1% (inactive) and 58.3% (inactive); with DU-145 prostate it was 72.3% (inactive) and 129% (inactive); in the experiment on K-562 leukemia, 47% (inactive) and 69.7% (inactive). The growth with MALME-3M melanoma is 19.9% (inactive) and 53.1% (inactive); in the experiment with MDA-MB-231 breast, 88% (inactive) and 103% (inactive); with RXF 393 renal, 40.1% (inactive) and 67.5% (inactive); in the experiment on SF-268 CNS, 109% (inactive) and 129% (inactive); with SF-295 CNS, 111% (inactive) and 99.8% (inactive); in the experiment on SF-539 CNS, 97.6% (inactive) and 99.1% (inactive). Besides, the growth is 71.5% (inactive) and 64.7% (inactive) in the experiment on UACC-257 melanoma; 73.2% (inactive) and 87.5% (inactive) with M14 melanoma.
